Bioassay records deposited in PubChem by National Center for Advancing Translational Sciences (NCATS).
HCV inh = qHTS Assay for Inhibitors of Hepatitis C Virus (HCV) | Huh7.5.1 HCVcc-Cre infection, luciferase reporter, 44 h | Potency, µM (top dose mostly 41.8 µM), for inactives: at the highest dose activity change, negative = inhibition, actives largely listed as inhibitors | 340,000 compounds, 3.4% hits; active = well fitted inhibition curve with a large enough effect; inconclusive = small, poorly fitted or top-dose-only effect, or another doubt; inactive = no such curve, though single readings can be large or run the other way
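Infectious HCV cell culture screen: compound-treated cells (1,000/well, pre-plated 4 h) are infected with HCVcc-Cre at roughly 0.5 moi and grown 44 h. Infection is quantified by luciferase signal after 15 min substrate incubation at room temperature.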
VACV mCherry inh = qHTS for Stage-Specific Inhibitors of Vaccinia Orthopoxvirus: mCherry Reporter Primary qHTS; Vaccinia virus mCherry reporter infection, fluorescence; Potency, µM (titrated, usually from 36.5 µM), for inactives: at the highest dose activity change, negative = inhibition, hits mostly inhibitors; 310,000 compounds, 0.63% hits; calls by dose curve; tested in A549 cells; note: nearly all actives have a fitted effect of over 35% in size
Marburg entry inh = qHTS for inhibitors of binding or entry into cells for Marburg Virus | Marburg virus pseudotyped entry inhibition, cell reporter | Potency, µM (top dose mostly 37.8 µM), without a hit: at the highest dose activity change, negative = inhibition, actives largely listed as inhibitors | 300,000 compounds, 1.8% hits | AID 540276, 2011; calls by dose curve; tested in HEK293 cells
Lassa entry inh = qHTS for Inhibitors of binding or entry into cells for Lassa Virus; Potency, µM (series often up to 37.9 µM), for the others: at the highest dose activity change, negative = inhibition, usual class: inhibitors; AID 540256, 2011; 300,000 compounds, 1.2% hits; Lassa virus pseudotype entry inhibition, cell reporter; calls by dose curve; tested in HEK293 cells; note: nearly all actives have a fitted effect of over 50% in size
Vaccinia Venus = qHTS for Stage-Specific Inhibitors of Vaccinia Orthopoxvirus: Venus Reporter Primary qHTS | 330,000 compounds, 0.46% hits | Potency, µM (titrated, usually from 36.5 µM), for inactives: top-dose activity change, negative = inhibition, usual class: inhibitors | Vaccinia virus Venus reporter expression, fluorescence; calls by dose curve; tested in A549 cells; note: nearly all actives have a fitted effect of over 30% in size
Numbers without * were called inactive; i = inactive; ? = inconclusive; · = no result given; ! = a repeat was not active; [ ] = another dose, or the depositor's remark. In the library only some 4.6% were active in any assay of this set; here they are far more common. % is set by controls: 0 for no effect and ±100 for the full control effect; potency is the fitted concentration of half-maximal effect.

SMILES	HCV inh	VACV mCherry inh	Marburg entry inh	Lassa entry inh	Vaccinia Venus
COc1ccc([N+](=O)[O-])cc1NC(=O)Cc1ccc(Cl)cc1	8.91µM*	-20.8%	?	-18.8%	?
CCN(CC)S(=O)(=O)c1ccc(N2CCN(CCOc3ccc(OC)cc3)CC2)nc1	?	?	11.2µM*	-20.2%[46.1 µM]	-12.6%
NC(=O)c1nn2c(C(F)(F)F)cc(-c3ccccc3)nc2c1Br	0.891µM*	·	·	·	·
COc1ccccc1NC(=O)CSc1nnc(-c2nonc2NC(C)=O)n1-c1ccccc1	·	-6.4%	4.1%[46.1 µM]	-7.7%[46.1 µM]	-9.7%
Cc1ccc(NS(=O)(=O)c2ccc(NC(=O)c3ccccc3C(=O)O)cc2)c(C)c1	0.7%	i	1.5%[46.1 µM]	20.5%[46.1 µM]	12.4%
N#CC1=C(N)Oc2c(ccc3ccccc23)C1c1ccsc1 (stereo unspecified)	?	-25.8%	?	-27.6%	-14.6%
Cc1c(C(=O)NCc2cccnc2)oc2ccc(S(=O)(=O)N3CCCCCC3)cc12	11.2µM*!	·	-5.7%	-14.6%	·
c1ccc2c(c1)nc(N1CCOCC1)c1ccccc12	?	i	-19.5%[46.1 µM]	-29.8%[46.1 µM]	-11.6%
N#Cc1nc(N2CCCC2)nc(N(c2ccccc2)c2ccccc2)n1	·	i	·	·	-19.2%
CCCCCCC[C@@H](C/C=C/CCC(=O)N(C)C/C(=C/Cl)C/C(=C\C(=O)N1C[C@H](O)CC1=O)OC)OC	?	-14.8%	·	·	?
O=C(CC1C[C@H](C(=O)N2CCOCC2)[C@@]2(CCC3CCCC3)c3[nH]c4ccccc4c3CCN2C1=O)NCc1cccc(C(F)(F)F)c1 (stereo partly specified)	-15.6%[8.37 µM]	10µM*	·	·	10µM*
COC(=O)c1cc(-c2ccccc2)sc1N	2µM*	-9.1%	?	?	-19.3%
Cc1c(Cc2ccc3c(c2)OCO3)sc(NC(=O)c2cccc3ccccc23)c1C(N)=O	?	?	-34.6%	-9.9%	?
COc1ccc([N+](=O)[O-])cc1NC(=O)Nc1ccc(OC)c(OC)c1	2.82µM*	?	?	?	?
CC1=CC2C(C(O)CC3(C)C2CC(C)C32OCOC23COCO3)C2(C)C/C(=C\O)C(=O)C=C12 (stereo unspecified)	?	?	7.94µM*	?	12.6µM*
COc1ccc(NC(=O)c2c(C)oc3ccc(O)c(CN4CCOCC4)c23)cc1	·	-4.6%	?	-11.6%[46.1 µM]	-4.0%
O=C(Nc1ccc2nc(-c3ccco3)c(-c3ccco3)nc2c1)N1CCN(c2ccccn2)CC1	7.94µM*	i	?	3.4%	-4.9%
COC(=O)C(Cc1c[nH]c2ccccc12)NC(=O)c1cccs1 (stereo unspecified)	-5.9%	·	·	·	·
C#CCCCON=C1C[C@@H](O)[C@H](O)[C@H]2[C@@H]3C(=O)N(C[C@@H]4CCCO4)C(=O)[C@@H]3CC[C@@H]12	·	·	3.5%[14.2 µM]	·	·
Cc1ccsc1/C=C/c1ccc2cccc(O)c2n1	12.6µM*	·	?	?	·
CCN(Cc1ccccc1)C1CCN(Cc2ccc(SC)cc2)CC1	7.08µM*	-20.9%	17.2%[46.1 µM]	·	-7.1%
CCOc1ccc(CCNC(=O)c2ccc(CS(=O)Cc3ccc(Cl)cc3)o2)cc1OCC (stereo unspecified)	2.51µM*	·	·	·	·
O=C(c1ccc2c(c1)OCO2)N(Cc1cc2cc3c(cc2nc1N1CCOCC1)CCC3)CC1CCCO1 (stereo unspecified)	·	-10.4%	·	·	-6.9%
CC(=O)n1cc([C@H]2C=C(C(N)=O)O[C@@H](OCc3ccc(CO)cc3)C2)c2ccccc21	2.82µM*	i	·	·	-6.4%
COc1ccc(NC(=O)c2c(-c3ccccc3)noc2C)c(OC)c1	-28.3%	i	-24.9%	-1.9%	-17.8%
COc1ccc(CCNC(=O)C(=O)NCC2OCCN2S(=O)(=O)c2ccc(OC)cc2)cc1 (stereo unspecified)	?	-16.7%	·	·	-20.5%
COc1cc(/C=C2/SC(=Nc3ccc(O)cc3)NC2=O)ccc1O	?	12.6µM*	·	·	44.5%
